Experimental data as given in PubChem BioAssay (EPA / NIEHS).
Results filed as inconclusive are left out. Active and inactive are the calls of the source. The calls were made as follows: active = hit-call score of the fitted dose curve at least 0.9, where 1 is the maximum; inconclusive = response in the unintended direction; inactive = score below 0.9.

Legend:
[1] = NVS_IC_rCaBTZCHL: NovaScreen (NVS) Ion Channel Assay for Calcium Channel, Type L, Benzothiazepine Site (CaBTZCHL) (AID 2283337)
Summary of the method: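 Rat cortical membrane preparation, cell-free. Radioligand displaced by test chemical; 1.5 h incubation; filtration, scintillation count. DMSO = negative control/baseline. Primary: duplicate, 25 uM; secondary: concentration series.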

[2] = biological target: rat Glutamate, MK-801 Agonist Site (GluNMDA_MK801), Grin1 (gene 24408) (UniProt P35439); test: NVS_LGIC_rGluNMDA_MK801_Agonist: NovaScreen (NVS) Ligand-Gated Ion Channel Assay for rat Glutamate, MK-801 Agonist Site (GluNMDA_MK801) (AID 2283340)
Summary of the method: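 Rat forebrain membrane preparation; MK-801-site radioligand binding read by filtration and scintillation after 1.5 h. Single-point 25 uM duplicate screen, followed by singleton concentration series to 50 uM max; DMSO baseline.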

[3] = test system: guinea pig Histamine Receptor (H2), gene 100729734; test: NVS_GPCR_gH2: NovaScreen (NVS) G Protein-Coupled Receptor Assay for guinea pig Histamine Receptor (H2) (AID 2283342)
Summary of the method: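 Guinea pig striatal membrane preparation with specific radioligand; bound counts measured by filtration and scintillation 1 h post-dosing, DMSO as baseline. Chemicals passing a 25 uM duplicate screen were titrated to a 50 uM maximum.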

[4] = biological target: bovine Estrogen Receptor (ER), ESR1 (gene 407238) (UniProt P49884); test: NVS_NR_bER: NovaScreen (NVS) Nuclear Receptor Binding Assay for bovine Estrogen Receptor (ER) (AID 2283345);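 also: actives lower the bound radioligand count which means they displace the ER ligand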
Summary of the method: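 Displacement of a radioligand from estrogen receptor in bovine uterine membrane preparations; scintillation signal taken at 18 hours, DMSO as baseline. Single-concentration duplicates (25 uM) preceded concentration-response follow-up of actives.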

[5] = biological target: Estrogen receptor (Homo sapiens) (UniProt P03372); test: OT_ER_ERaERa_1440: Odyssey Thera (OT) 24-hour HEK293T Protein-Complementation Assay for Estrogen Receptor-alpha/-alpha Homodimer (AID 2283349);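 also: hits raise fluorescence above DMSO for agonists and antagonists alike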
Summary of the method: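 Stably transfected HEK293T; ERα LBD homodimer PCA. 24 h dosing, fluorescence intensity read, gain-of-signal vs DMSO.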

[6] = biological target: Estrogen receptor (Homo sapiens) (UniProt P03372); test: OT_ER_ERaERa_0480: Odyssey Thera (OT) 8-hour HEK293T Protein-Complementation Assay for Estrogen Receptor-alpha/-alpha Homodimer (AID 2283351);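 also: rise in fluorescence from reassembled reporter fragments on ERα LBD homodimer in nucleus or whole cell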
Summary of the method: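 Read-out: fluorescence intensity rise relative to DMSO, nuclear for agonists, nuclear plus cytoplasmic for antagonists. Construct is the ERα LBD (aa 310-547) homodimer fragment-complementation pair, stably expressed in HEK293T; exposure 8 h.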

[7] = biological target: Estrogen receptor (Homo sapiens) + Estrogen receptor beta (Homo sapiens) (UniProt P03372+Q92731); test: OT_ER_ERaERb_0480: Odyssey Thera (OT) 8-hour HEK293T Protein-Complementation Assay for Estrogen Receptor-alpha/-beta Heterodimer (AID 2283352)
Summary of the method: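 Compound added to HEK293T cells carrying split-reporter-tagged ER-alpha and ER-beta LBDs, incubated 8 hours, then imaged by laser scanning cytometer. Signal rise in nucleus, or nucleus and cytoplasm, over vehicle was fitted in the positive direction.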

[8] = biological target: Androgen Receptor/SRC-1 Co-activator, AR (gene 367) (UniProt P10275); test: OT_AR_ARSRC1_0960: Odyssey Thera (OT) 16-hour HEK293T Protein-Complementation Assay for Androgen Receptor/SRC-1 Co-activator (AID 2283353);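 also: actives raise the signal above DMSO so potency reflects increased AR and SRC-1 complex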
Summary of the method: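 Readout: 488 nm nuclear-to-cytoplasmic fluorescence ratio from imaging of at least 400 cells per image, 16 h post-dose. Reporter is Venus YFP complementation between AR and SRC-1 fusions, stably expressed in HEK293T; activity scored upward relative to DMSO.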

[9] = biological target: Androgen Receptor/SRC-1 Co-activator, AR (gene 367) (UniProt P10275); test: OT_AR_ARSRC1_0480: Odyssey Thera (OT) 8-hour HEK293T Protein-Complementation Assay for Androgen Receptor/SRC-1 Co-activator (AID 2283354);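 also: hits raise the complementation signal above DMSO so AC50 marks enhancers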
Summary of the method: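 After 8 h dosing, stably expressing HEK293T cells with split-Venus AR/SRC-1 fusions were imaged (488, 635nm). The 488nm N/C ratio per image gave the endpoint, analysed in the positive direction against DMSO.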

[10] = biological target: Estrogen receptor beta (Homo sapiens) (UniProt Q92731); test: OT_ER_ERbERb_0480: Odyssey Thera (OT) 8-hour HEK293T Protein-Complementation Assay for Estrogen Receptor-beta/-beta Homodimer (AID 2283357);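 also: active means signal gain over DMSO baseline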
Summary of the method: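 Fluorescence gain from complemented reporter fragments on ER-beta LBD homodimer in HEK293T was quantified against DMSO controls after 8 h treatment, fixation in 4% formaldehyde and Draq5 staining.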

[11] = biological target: bovine Gamma-Aminobutyric Acid Type A Receptor Agonist (GABAR Agonist), GABRA1 (gene 780973) (UniProt P08219); test: NVS_LGIC_bGABAR_Agonist: NovaScreen (NVS) Ligand-Gated Ion Channel Assay for bovine Gamma-Aminobutyric Acid Type A Receptor Agonist (GABAR Agonist) (AID 2283338)
Summary of the method: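 Radioligand binding to bovine cerebellar membranes in agonist format, read by filter-based scintillation counting after 1 h. Primary screen in duplicate at 25 uM, with actives followed in concentration series. Gain of signal versus DMSO.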

[12] = biological target: Small conductance calcium-activated potassium channel protein 1 (Rattus norvegicus) (UniProt P70606); test: NVS_IC_rKCaCh: NovaScreen (NVS) Ion Channel Assay for rat Potassium Channel, Ca2+ Act., VI (KCaCh) (AID 2283336)
Summary of the method: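 Filter-based scintillation counting of radioligand bound to rat forebrain membrane preparations, measured 1 h after compound addition. Primary screen used 25 uM in duplicate, with concentration-response follow-up; signal decrease relative to DMSO marks activity.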

[13] = biological target: rat Glycine Receptor, Strychnine-sensitive (GlyRStrySens), Glra1 (gene 25674) (UniProt P07727); test: NVS_LGIC_rGlyRStrySens: NovaScreen (NVS) Ligand-Gated Ion Channel Assay for rat Glycine Receptor, Strychnine-sensitive (GlyRStrySens) (AID 2283341)
Summary of the method: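 Radioligand displacement on rat spinal cord membranes, 1 hr, filter scintillation read-out. Single-concentration duplicate screen at 25 uM; chemicals meeting threshold (e.g., 30% inhibition) rerun in concentration-response up to 50 uM. Loss of binding fitted versus DMSO.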

[14] = biological target: chimpanzee Androgen Receptor (AR), AR (gene 747460) (UniProt O97775); test: NVS_NR_cAR: NovaScreen (NVS) Nuclear Receptor Binding Assay for chimpanzee Androgen Receptor (AR) (AID 2283346);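 also: radioligand displacement from AR measured by scintillation counting in a cell-free assay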
Summary of the method: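 Cell-free radioligand displacement using receptor protein extracted from Sf9/Sf21 cells; bound radioligand measured by scintillation counting 72 hours after chemical dosing. Loss of signal versus DMSO baseline indicates binding; primary screen single-concentration in duplicate at 25 uM, actives followed in concentration series.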

[15] = test system: NCBI gene 100848466; test: NVS_NR_bPR: NovaScreen (NVS) Nuclear Receptor Binding Assay for bovine Progextron Receptor (PR) (AID 2283343);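 also: actives lower bound radioligand signal below DMSO meaning displacement of the label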
Summary of the method: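 Steps: bovine uterine membranes were dosed with chemical alongside radioligand, incubated 18 hours, then radiodetected by scintillation counting. Initial testing used 25 uM in duplicate; confirmed actives were rerun as concentration series.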

[16] = biological target: rat Mineralocorticoid Receptor (MR), Nr3c2 (gene 25672) (UniProt P22199); test: NVS_NR_rMR: NovaScreen (NVS) Nuclear Receptor Binding Assay for rat Mineralocorticoid Receptor (MR) (AID 2283355)
Summary of the method: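 Single-concentration duplicate screen (25 uM) of radioligand binding in adrenalectomized rat brain supernatant; scintillation detection 24 h after dosing. Positive and negative controls ran on each plate, and confirmed actives went to concentration-response.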

[17] = biological target: human Constitutive Androstane Receptor (CAR), NR1I3 (gene 9970) (UniProt Q14994); test: NVS_NR_hCAR_Antagonist: NovaScreen (NVS) Nuclear Receptor Binding Assay for human Constitutive Androstane Receptor Antagonism (CAR) (AID 2283344)
Summary of the method: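 Single 25 uM duplicate primary screen, with concentration-series follow-up on actives. Cell-free binding format run in antagonist mode, TR-FRET signal taken 1 h post-dose; activity is signal loss relative to DMSO.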

[18] = biological target: Estrogen receptor (Homo sapiens) (UniProt P03372); test: NVS_NR_hER: NovaScreen (NVS) Nuclear Receptor Binding Assay for human Estrogen Receptor (ER) (AID 2283348)
Summary of the method: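 Radiodetection of ligand displacement in a lysate-based, cell-free format using MCF7 extracts, read at 18 hours. Duplicate 25 uM primary testing, then concentration series for actives.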

[19] = biological target: Bile acid receptor (Homo sapiens) (UniProt Q96RI1); test: NVS_NR_hFXR_Antagonist: NovaScreen (NVS) Nuclear Receptor Binding Assay for human Farnesoid X Receptor Antagonism (FXR) (AID 2283350)
Summary of the method: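 Antagonist-format time-resolved FRET binding assay with extracted human receptor protein, read 1 hour after compound addition. Compounds first screened at 25 uM in duplicate, then actives tested in concentration series, with loss of signal relative to DMSO.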

[20] = biological target: Retinoic acid receptor alpha (Homo sapiens) (UniProt P10276); test: NVS_NR_hRAR_Antagonist: NovaScreen (NVS) Nuclear Receptor Binding Assay for human Retinoic Acid Alpha Receptor Antagonism (RAR) (AID 2283358)
Summary of the method: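 Chemicals were first tested in duplicate at 25 uM, then actives in concentration series, in a cell-free TR-FRET antagonist binding format. Measurements were taken 2 hours after dosing and loss of signal was evaluated against DMSO controls.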

Measured: AC50

Chain of bovine Estrogen Receptor (ER), ESR1 (gene 407238) (P49884 whole entry, looked up): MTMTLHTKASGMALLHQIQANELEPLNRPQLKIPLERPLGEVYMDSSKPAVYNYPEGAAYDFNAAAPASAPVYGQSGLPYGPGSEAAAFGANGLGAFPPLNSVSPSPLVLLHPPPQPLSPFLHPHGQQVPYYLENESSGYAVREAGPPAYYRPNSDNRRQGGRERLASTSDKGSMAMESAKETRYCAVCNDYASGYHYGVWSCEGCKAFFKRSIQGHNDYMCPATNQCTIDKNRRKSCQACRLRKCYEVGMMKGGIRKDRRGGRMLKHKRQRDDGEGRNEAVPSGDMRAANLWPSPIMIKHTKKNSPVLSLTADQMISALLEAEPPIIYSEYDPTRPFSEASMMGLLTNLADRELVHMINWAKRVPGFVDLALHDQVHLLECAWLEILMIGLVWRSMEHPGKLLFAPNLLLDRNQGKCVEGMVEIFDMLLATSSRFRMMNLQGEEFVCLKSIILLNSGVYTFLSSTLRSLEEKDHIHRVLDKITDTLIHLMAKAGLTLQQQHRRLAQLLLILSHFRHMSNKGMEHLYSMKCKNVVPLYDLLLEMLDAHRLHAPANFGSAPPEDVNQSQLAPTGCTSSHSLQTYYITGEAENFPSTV
Chain of chimpanzee Androgen Receptor (AR), AR (gene 747460) (O97775 whole entry, looked up): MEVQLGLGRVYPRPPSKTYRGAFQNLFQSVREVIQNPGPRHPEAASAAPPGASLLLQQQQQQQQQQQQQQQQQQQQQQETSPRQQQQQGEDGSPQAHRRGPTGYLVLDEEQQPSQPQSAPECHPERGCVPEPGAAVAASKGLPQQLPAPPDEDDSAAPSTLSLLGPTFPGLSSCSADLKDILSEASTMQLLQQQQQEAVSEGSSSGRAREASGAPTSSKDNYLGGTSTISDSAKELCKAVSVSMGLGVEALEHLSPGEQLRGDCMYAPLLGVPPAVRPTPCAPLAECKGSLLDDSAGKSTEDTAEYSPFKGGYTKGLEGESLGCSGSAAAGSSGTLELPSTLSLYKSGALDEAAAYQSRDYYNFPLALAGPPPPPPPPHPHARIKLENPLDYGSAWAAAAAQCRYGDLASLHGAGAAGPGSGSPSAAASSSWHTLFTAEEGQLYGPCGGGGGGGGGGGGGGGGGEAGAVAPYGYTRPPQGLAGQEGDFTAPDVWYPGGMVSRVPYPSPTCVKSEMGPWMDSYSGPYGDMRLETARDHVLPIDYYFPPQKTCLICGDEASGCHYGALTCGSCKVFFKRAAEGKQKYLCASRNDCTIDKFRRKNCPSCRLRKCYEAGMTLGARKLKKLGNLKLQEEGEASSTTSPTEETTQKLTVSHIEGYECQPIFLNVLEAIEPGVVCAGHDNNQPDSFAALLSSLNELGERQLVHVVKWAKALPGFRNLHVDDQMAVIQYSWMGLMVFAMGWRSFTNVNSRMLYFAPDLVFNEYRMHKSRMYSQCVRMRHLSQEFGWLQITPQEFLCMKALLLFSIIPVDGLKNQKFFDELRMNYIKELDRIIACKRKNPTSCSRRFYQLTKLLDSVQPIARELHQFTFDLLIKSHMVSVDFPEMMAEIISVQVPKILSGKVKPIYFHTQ
Chain of Bile acid receptor (Homo sapiens) (Q96RI1 whole entry, looked up): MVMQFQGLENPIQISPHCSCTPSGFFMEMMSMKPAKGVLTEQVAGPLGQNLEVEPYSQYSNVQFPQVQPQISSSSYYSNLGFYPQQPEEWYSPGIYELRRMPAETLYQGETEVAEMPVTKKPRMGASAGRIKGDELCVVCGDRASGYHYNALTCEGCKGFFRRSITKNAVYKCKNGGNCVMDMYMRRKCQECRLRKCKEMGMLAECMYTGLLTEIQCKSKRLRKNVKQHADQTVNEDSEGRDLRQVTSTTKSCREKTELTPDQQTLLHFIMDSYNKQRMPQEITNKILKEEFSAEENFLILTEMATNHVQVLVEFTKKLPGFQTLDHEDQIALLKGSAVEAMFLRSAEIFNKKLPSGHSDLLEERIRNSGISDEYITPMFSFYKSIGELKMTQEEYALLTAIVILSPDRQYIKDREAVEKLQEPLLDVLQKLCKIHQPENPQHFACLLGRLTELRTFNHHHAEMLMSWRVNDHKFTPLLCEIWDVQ
Chain of Estrogen receptor beta (Homo sapiens) (Q92731 whole entry, looked up, the tested form may be a part): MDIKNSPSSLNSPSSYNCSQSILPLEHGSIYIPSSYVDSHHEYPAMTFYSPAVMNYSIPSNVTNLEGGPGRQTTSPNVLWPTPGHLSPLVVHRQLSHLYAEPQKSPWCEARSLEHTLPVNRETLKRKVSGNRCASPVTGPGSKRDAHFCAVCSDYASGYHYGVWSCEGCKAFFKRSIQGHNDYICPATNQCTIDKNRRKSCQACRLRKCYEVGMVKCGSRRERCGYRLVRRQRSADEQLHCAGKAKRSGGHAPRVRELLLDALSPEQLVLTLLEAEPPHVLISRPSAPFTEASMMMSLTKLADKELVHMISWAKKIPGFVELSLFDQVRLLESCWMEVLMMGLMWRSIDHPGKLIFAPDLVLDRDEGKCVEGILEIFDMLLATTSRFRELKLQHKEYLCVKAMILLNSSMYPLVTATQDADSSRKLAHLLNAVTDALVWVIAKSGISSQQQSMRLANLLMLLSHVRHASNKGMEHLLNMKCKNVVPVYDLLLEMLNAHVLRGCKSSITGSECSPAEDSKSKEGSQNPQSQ
Chain of Estrogen receptor (Homo sapiens) + Estrogen receptor beta (Homo sapiens) (P03372 whole entry, looked up): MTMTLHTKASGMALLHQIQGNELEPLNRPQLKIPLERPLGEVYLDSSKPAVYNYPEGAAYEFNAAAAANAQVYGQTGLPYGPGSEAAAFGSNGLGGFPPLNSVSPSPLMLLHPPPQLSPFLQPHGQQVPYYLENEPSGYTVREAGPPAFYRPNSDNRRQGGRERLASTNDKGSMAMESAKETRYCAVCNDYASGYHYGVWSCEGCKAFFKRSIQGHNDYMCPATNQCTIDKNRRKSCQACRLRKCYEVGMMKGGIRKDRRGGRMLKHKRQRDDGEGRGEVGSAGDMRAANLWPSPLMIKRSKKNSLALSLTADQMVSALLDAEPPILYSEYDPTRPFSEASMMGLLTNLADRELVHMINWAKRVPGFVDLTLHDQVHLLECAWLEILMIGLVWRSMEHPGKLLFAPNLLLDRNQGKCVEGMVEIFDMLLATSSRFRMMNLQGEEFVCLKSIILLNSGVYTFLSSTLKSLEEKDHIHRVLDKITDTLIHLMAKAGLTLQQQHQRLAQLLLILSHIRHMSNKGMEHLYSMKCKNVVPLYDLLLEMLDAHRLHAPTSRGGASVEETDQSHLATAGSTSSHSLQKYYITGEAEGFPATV
Chain of Estrogen receptor (Homo sapiens) + Estrogen receptor beta (Homo sapiens) (Q92731 whole entry, looked up): as the sequence (Q92731 whole entry, looked up, the tested form may be a part) above
Chain of Estrogen receptor (Homo sapiens) (P03372 whole entry, looked up, the tested form may be a part): as the sequence (P03372 whole entry, looked up) above
Chain of human Constitutive Androstane Receptor (CAR), NR1I3 (gene 9970) (Q14994 whole entry, looked up): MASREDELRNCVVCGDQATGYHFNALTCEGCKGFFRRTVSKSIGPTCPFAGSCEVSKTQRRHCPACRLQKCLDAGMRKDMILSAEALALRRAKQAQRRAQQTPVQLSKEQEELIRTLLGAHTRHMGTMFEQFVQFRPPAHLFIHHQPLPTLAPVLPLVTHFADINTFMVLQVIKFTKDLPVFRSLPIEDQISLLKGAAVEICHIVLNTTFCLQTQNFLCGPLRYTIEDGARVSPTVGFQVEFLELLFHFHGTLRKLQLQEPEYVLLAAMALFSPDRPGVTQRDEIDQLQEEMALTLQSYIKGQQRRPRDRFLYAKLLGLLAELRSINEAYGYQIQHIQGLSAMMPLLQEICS

COc1cc(C(=O)NC2CCN(C)CC2)ccc1Nc1ncc2c(n1)N(C1CCCC1)CC(F)(F)C(=O)N2C
active: [1] 10.8 µM | [2] 15.9 µM | [3] 4.77 µM | [5] 2.24 µM | [8] 25.9 µM | [9] 52.5 µM
inactive: [4] | [6] | [7] | [10]

CC(C)(c1cc(Br)c(O)c(Br)c1)c1cc(Br)c(O)c(Br)c1
inactive: [4] | [10]
active: [11] 44.4 µM

COc1ccc2cc(S(=O)(=O)N[C@H](CC(=O)N[C@H](Cc3ccc(CN4[C@H](C)CCC[C@@H]4C)cc3)C(=O)N(C)C(C)C)c3ccc4c(c3)OCO4)ccc2c1
inactive: [12] | [2] | [5] | [6]
active: [1] 3.52 µM | [13] 0.128 µM | [3] 20.5 µM | [14] 10.8 µM

O=C1O[C@H]([C@@H](O)CO)C(O)=C1O
inactive: [11] | [10]

C[C@]12CC[C@@H]3c4ccc(O)cc4CC[C@H]3[C@@H]1CC[C@H]2O
active: [15] 0.0988 µM | [16] 0.135 µM

CN(C)C(=O)C1(N2CCCCC2)CCN(CC[C@@]2(c3ccc(Cl)c(Cl)c3)CN(C(=O)c3ccccc3)CCO2)CC1
active: [1] 0.27 µM | [3] 1.08 µM | [14] 13.9 µM | [8] 11.8 µM | [9] 16.6 µM
inactive: [12] | [2] | [17] | [18] | [5]

CC1=CC(=O)/C(=C(/C)O)C(=O)O1
inactive: [17] | [5] | [6] | [7] | [10]

CCCCCCCCN(C)CCCCCCCC
inactive: [1] | [4] | [18] | [5] | [6]
active: [3] 14.5 µM

OCCO
inactive: [5] | [6] | [8] | [9]

CCCCCCCCOc1ccc(C(=O)c2ccccc2)c(O)c1
inactive: [5] | [6]

CN1C(=O)CC[C@H]1c1cccnc1
inactive: [10]

CCO[Si](CCCNC(N)=O)(OCC)OCC
inactive: [5] | [19] | [6] | [7] | [10]

O=C(O)c1ccccc1C(=O)OCc1ccccc1
inactive: [5] | [19] | [6] | [8] | [9]

CCCCOC(=O)CC(CC(=O)OCCCC)(OC(C)=O)C(=O)OCCCC
inactive: [10]

CN1C(=O)N(c2ccccc2Br)Cc2cnc(Nc3ccc4c(c3)OCC(CO)O4)nc21 (stereo not given)
inactive: [14] | [5] | [6] | [7] | [10] | [20]
active: [4] 0.447 µM | [19] 0.0374 µM

O=C(OCCCCCCOC(=O)c1ccccc1)c1ccccc1
inactive: [5] | [6]

COCC(C)OCC(C)OCC(C)O (stereo not given)
inactive: [5] | [6] | [8] | [9] | [10]

CCCCCCCC[Si](OCC)(OCC)OCC
inactive: [10]

CCCCCCCCCCCO
inactive: [4] | [18] | [5] | [6] | [7] | [10]

O=C(O)c1ccccc1-n1cc(C(=O)O)c(=O)c2cc(Nc3c(F)cc(F)cc3Cl)c(Cl)cc21
inactive: [5] | [7] | [16]

c1ccc2n[nH]nc2c1
inactive: [10]
